Cruzain inh noDet = blocks cruzain activity in detergent-free assay; purified cruzain, Z-FR-AMC fluorescence, no detergent; P25779; hit rate 2.3% among 200,000; AID 1476; Potency, µM, actives largely listed as inhibitors; note: nearly all actives have a fitted effect of over 40% in size
Target sequence (P25779 123-467 limits assumed): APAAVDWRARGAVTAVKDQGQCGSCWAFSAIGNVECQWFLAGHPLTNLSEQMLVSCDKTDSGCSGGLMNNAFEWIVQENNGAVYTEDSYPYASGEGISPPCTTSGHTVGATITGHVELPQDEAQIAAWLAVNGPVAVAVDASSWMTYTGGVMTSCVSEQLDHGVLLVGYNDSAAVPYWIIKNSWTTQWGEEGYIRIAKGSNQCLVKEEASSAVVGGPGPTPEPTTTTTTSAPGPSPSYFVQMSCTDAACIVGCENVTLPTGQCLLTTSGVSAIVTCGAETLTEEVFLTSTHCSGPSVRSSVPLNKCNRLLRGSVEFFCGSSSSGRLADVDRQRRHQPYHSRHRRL
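Purified cruzain at 1.5 nM, pre-incubated 15 min with compound at room temperature in 100 mM sodium acetate pH 5.5, 5 mM DTT, 0.00005% Triton X-100. Reaction started with 2 uM Z-FR-AMC; AMC fluorescence increase over 60 s gives rate.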
Cruzain Triton = inhibitors of Trypanosoma cruzi cruzain with detergent; P25779; purified cruzain, Z-FR-AMC fluorescence, 0.01% Triton; Potency, µM, actives largely listed as inhibitors; hit rate 0.43% among 200,000; AID 1478; note: nearly all actives have a fitted effect of over 40% in size
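Compounds were screened in titration against cruzain (1.5 nM) with 0.01% Triton X-100 to counter colloidal aggregation. Activity was the AMC fluorescence increase over 60 s after adding 2 uM Z-FR-AMC at pH 5.5.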
Numbers stand for hits; – = inactive; ? = inconclusive; ! = not confirmed by another sample. Hits are enriched below; roughly 2.6% of the tested compounds scored in any of these assays. Calls come from the whole dose curve; as a rule, active = well fitted curve in the direction sought with a large enough effect; inconclusive = small, poorly fitted or top-dose-only effect, or another doubt; inactive = no such curve, though single readings can be large; an effect the other way counts as inactive or inconclusive.

SMILES	Cruzain inh noDet	Cruzain Triton
COc1ccc(Nc2ncnc3c2c(-c2ccccc2)cn3-c2ccc(C)c(Cl)c2)cc1OC	–	–
Cc1ccc(NC(=O)c2cc(-c3ccc(C)o3)nc3ccccc23)cc1	–	–
O=C(CCN1CCN(c2ccccc2F)CC1)Nc1ccccc1F	–	–
Cc1cc(/C=N/NC(=O)Cn2c3ccccc3c(=O)c3ccccc32)c(C)n1-c1ccccc1	16µM	–
COC(=O)COc1cccc(NC(=O)c2ccc(C)cc2)c1	–	–
CC(=O)Nc1ccc(NS(=O)(=O)c2c(C)nc3sccn3c2=O)cc1	–	–
COc1ccc(CNC(=O)CCc2c(C)nc3c(c2C)c(=O)n(C)c(=O)n3C)cc1	–	–
CC1=C(C(=O)Nc2ccccc2)C(c2ccco2)C(C#N)=C(SCC(=O)OC(C)C)N1 (stereo not drawn)	–	–
Cc1ccc(NC(=O)c2cc(C)nc3c2c(C)nn3-c2cccc(Cl)c2C)c(C)c1	–	–
Cc1ccc(NC(=O)/C(C#N)=C\c2ccc(Cl)cc2Cl)cc1C	–	–
CCOc1ccc(-c2nnc(SCC(=O)Nc3cccc(C#N)c3)o2)cc1	25µM	25µM
CCc1nn(-c2cc(Oc3ccccc3)nc(-c3ccccc3)n2)c(N)c1C#N	3.2µM	–
Cc1csc(NC(=O)c2cc3c(s2)CCC3)n1	–	–
COc1ccc(COc2cc(-c3cccc(OC)c3)nc3ccc(NC(C)=O)cc23)cc1	?	–
COCC(=O)Nc1nnc(-c2cccs2)s1	–	–
COCC(C)Nc1ncnc2c1cnn2-c1ccc(C)c(C)c1 (stereo not drawn)	–	–
CNC(=S)N=Nc1c(O)[nH]c2ccc(C(C)C)cc12	–	–
COc1cc(OC)cc(-c2nc3ccccc3c(=O)n2OC(=O)c2ccc(Br)cc2)c1	25µM	–
Cc1ccc(-c2noc(-c3ccc(N4CCOCC4)c([N+](=O)[O-])c3)n2)cc1	–	–
CCCn1c(Nc2nc3ccccc3n2C)nc2ccccc21	20µM	–
Cc1onc(-c2ccccc2Cl)c1C(=O)Nc1nnc(-c2ccc(Cl)cc2Cl)s1	?	–
Cc1ccc(Cl)cc1-n1nnc(-c2nsc(NC(=O)c3ccccc3Cl)n2)c1C	3.16µM	–
CC(=O)C1=C(C)NC(SCC(=O)c2ccc(Cl)c(Cl)c2)=C(C#N)C1c1ccco1 (stereo not drawn)	?	–
CCn1c(C)c(C)c2cc(C(=O)NCc3ccc(OC(C)C)cc3)ccc21	–	–
Cc1c(/C=C(\C#N)c2nn(-c3ccccc3)c(N)c2C#N)c2ccccc2n1Cc1ccc(F)cc1	4µM	–
SMILES	Cruzain inh noDet	Cruzain Triton
CCOc1ccc(Br)cc1S(=O)(=O)Nc1ccc(C(=O)Nc2ccccc2OC)cc1	15.8µM	–
O=C(O)c1sc2cc(C(F)(F)F)cnc2c1-c1ccccc1	16µM	?
Cc1cccn2c(=O)c3cc(C(=O)N4CCN(C(=O)c5ccco5)CC4)n(C)c3nc12	–	–
COc1cc(NS(=O)(=O)c2ccc(NC(=S)NC(=O)c3cccs3)cc2)nc(OC)n1	–	–
O=C1[C@H]2[C@H]3C=C[C@@H](C4[C@H]3[C@@H]3C(=O)N(CN5CCSCC5)C(=O)[C@H]43)[C@H]2C(=O)N1CN1CCSCC1 (stereo partly drawn)	–	–
O=C1N=C(N2CCN(c3cccc4ccccc34)CC2)S/C1=C/c1cccs1	20µM	–
O=C1c2ccccc2C(=O)N1c1ccc(Cl)cc1	–	?
CC1=CN2C(=N)/C(=C/c3ccco3)C(=O)N=C2S1	–	–
Cc1cc2c(cc1Cl)C(c1ccc3c(c1)OCO3)CC(=O)O2 (stereo not drawn)	–	–
CN(C)S(=O)(=O)c1cccc(NC(=O)c2cc(-c3cccs3)nc3ccccc23)c1	16µM	–
COc1cccc(-n2c(SCC(=O)Nc3ccc(F)cc3F)nc3c([nH]c4ccccc43)c2=O)c1	–	–
Nc1ccc(N(c2ccccc2)c2ccc(N)cc2)cc1	32µM	–
O=[As](O)(O)c1ccc(N=Nc2ccc([As](=O)(O)O)cc2)cc1	–	–
Cc1cc2nc(NC3=NCN(CCN4CCOCC4)CN3)nc(C)c2cc1C	–	–
COc1ccccc1CNC(=O)c1cc2ccc3ccc(C)[nH]c3c2n1	–	–
O=C(CSc1nnc2scc(-c3ccccc3)n12)N1CCN(Cc2ccccc2)CC1	–	–
CCCCOc1ccccc1C(=O)Nc1nonc1-c1ccccc1	–	–
C/C=C(/C)C#N	–	–
COc1ccc(CC(=O)Nc2ccc(-c3noc(-c4ccc(Cl)cc4)n3)cc2)cc1	4µM	–
Cc1nc(NC2CCCCC2)c2nc(-c3ccccc3)n(CCN3CCCCC3)c2n1	–	–
CCc1nnc(N/N=C/c2c(Cl)cccc2Cl)n1N	–	–
CC1CCN(c2oc(Cc3cccc4ccccc34)nc2C#N)CC1	–	–
COc1ccc(C(=O)Nc2ccccc2C(=O)OCc2cc(=O)n3nc(C4CC4)sc3n2)cc1	–	–
COc1cccc(-n2c(-c3ccco3)nc3c(cnn3-c3ccc(C)cc3)c2=O)c1	–	–
COc1ccccc1C(=O)NCC(=O)OC(C)C(=O)NC(=O)NC1CCCCC1 (stereo not drawn)	10µM	8.9µM
SMILES	Cruzain inh noDet	Cruzain Triton
Cc1ccc(NC(=O)Cn2c(/C=C/c3ccccc3)nc3ccccc32)cc1C	16µM	–
CC(=O)C1=C(C)NC(SCC(=O)c2cc(Cl)ccc2Cl)=C(C#N)C1c1ccco1 (stereo not drawn)	25µM	–
O=S(=O)(Nc1nc2ccccc2nc1NCc1ccco1)c1ccc(Cl)cc1	20µM	–
O=C(CNC(=O)c1ccc(Cl)cc1)OCc1nc2ccccc2s1	16µM	14µM
COc1ccc(/C=C2\CCCC3C2=NN(C(=O)COC(=O)CNC(=O)c2ccccc2)C3c2ccc(OC)cc2)cc1 (stereo not drawn)	16µM	–
CC1CC(C)CN(C(=O)COC(=O)CCc2nc3ccccc3c(=O)[nH]2)C1 (stereo not drawn)	–	–
CCCCC[C@H](O)/C=C/C=C\C/C=C\CCCCCCC(=O)O	–	–
CCOC(=O)C1CCCN(C(=O)c2cccc(NC(=O)c3nsc4ccccc34)c2)C1 (stereo not drawn)	–	–
COc1cccc(-n2c(=O)c3c(C)c(C(=O)N(C)C)sc3n(CC(=O)Nc3ccc(C)cc3Cl)c2=O)c1	–	–
Cc1ccc(C(=O)C(OC(=O)CNC(=O)c2ccc(Cl)cc2)c2ccccc2)cc1 (stereo not drawn)	10µM	6.3µM
O=C(NCc1ccccc1Cl)c1ccc2c(c1)N(Cc1ccccc1)CCS2	?	–
COc1ccc(/C=C\c2onc(C)c2S(=O)(=O)N2CCC(C(=O)Nc3cccc(C)c3C)CC2)cc1	–	–
CCCC(=O)Nc1ncnc2c1ncn2[C@@H]1O[C@H]2COP(=O)(O)O[C@@H]2[C@@H]1OC(=O)CCC	–	–
COc1ccc(NC(=O)/C(C#N)=C/c2ccc(OCc3ccccc3F)cc2)cc1	4µM	–
O=c1c(CCc2ccccc2)nc2cncnc2n1Cc1ccccc1Cl	3.2µM	–

From PubChem BioAssay
